Tau FP inhib: inhibitors of human tau fibril formation; K18 P301L tau heparin fibrillization, Alexa594 FP, 6 h; 0.39% of 280,000 active; Potency, µM (series often up to 57.7 µM), usual class: inhibitors; AID 1468; P10636; also: nearly all actives have a fitted effect of over 55% in size
Target sequence (P10636 561-689 P618L limits assumed): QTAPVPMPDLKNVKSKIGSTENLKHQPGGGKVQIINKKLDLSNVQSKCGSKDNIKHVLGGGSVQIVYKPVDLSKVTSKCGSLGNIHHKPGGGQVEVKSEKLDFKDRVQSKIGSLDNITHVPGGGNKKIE
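Heparin (20 uM) drove fibril formation of recombinant tau K18 P301L, 15 uM unlabeled with 0.24 uM Alexa 594 label, for 6 hr at 37 C in 100 mM sodium acetate pH 7. Fluorescence polarization (555/632 nm) read 1 hr after 30 uM ThT.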
Tau fibril ThT: blocks human tau fibril formation measured by thioflavin T. 2.1% of 270,000 active. Potency, µM (titrated, usually from 57.4 µM), hits mostly inhibitors. recombinant tau K18 P301L, heparin-induced fibrillization, ThT fluorescence. P10636; also: nearly all actives have a fitted effect of over 55% in size
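Fibril formation assay: tau K18 P301L at 15 uM with trace Alexa 594 label, heparin inducer 20 uM, pH 7 sodium acetate buffer, 37 C for 6 hr; endpoint ThT signal.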
HPGD inh: blocks human HPGD enzyme activity | purified HPGD, NADH fluorescence kinetic, PGE2 substrate | Potency, µM, actives largely listed as inhibitors | 4.3% of 150,000 active | P15428 | AID 894; active = well fitted inhibition curve with a large enough effect, not every such curve was filed as active; inconclusive = small, poorly fitted or top-dose-only effect, or another doubt; inactive = no such curve, though single readings can be large or run the other way
Target sequence (P15428 whole entry, looked up): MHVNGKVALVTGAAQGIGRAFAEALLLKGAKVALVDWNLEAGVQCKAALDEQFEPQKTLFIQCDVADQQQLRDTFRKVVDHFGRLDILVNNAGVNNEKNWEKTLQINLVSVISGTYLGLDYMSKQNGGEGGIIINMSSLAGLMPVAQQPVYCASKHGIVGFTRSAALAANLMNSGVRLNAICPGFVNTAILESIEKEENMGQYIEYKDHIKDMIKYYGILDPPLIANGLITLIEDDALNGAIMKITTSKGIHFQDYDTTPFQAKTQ
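NADH formation kinetics: reaction with 30 uM PGE2 and 1 mM NAD+ (final), 20 nM enzyme, Tris-HCl pH 8 with Tween 20, after 15 min compound preincubation at room temperature. Fluorescence change, last versus first of five reads.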
Tau fluor counter: counter-screen for tau fibril formation inhibitors. tau K18 P301L (four-repeat tau fragment) Alexa594 fluorescence, heparin fibrillization. AID 1463. 0.93% of 280,000 active. Potency, µM (series often up to 57.7 µM); also: nearly all actives have a fitted effect of over 55% in size
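Human K18 P301L tau (15 uM unlabeled plus 0.24 uM Alexa 594-labeled, final) in 100 mM sodium acetate pH 7 was mixed with compound and 20 uM heparin and incubated 6 hr at 37 C.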
NPSR antagonist: neuropeptide S receptor (human) antagonism, cAMP; CHO-NPSR cells, cAMP TR-FRET, antagonist mode; Potency, µM (series often up to 38.3 µM), hits mostly inhibitors; 1% of 220,000 active; AID 1461; also: nearly all actives have a fitted effect of over 50% in size
ALDH1A1 inh: ALDH1A1 (human) enzyme inhibition. 7.3% of 220,000 active. P00352. Purified ALDH1A1, NADH fluorescence, propionaldehyde substrate. Potency, µM (titrated, usually from 75.3 µM), actives largely listed as inhibitors. AID 1030; active = well fitted inhibition curve with a large enough effect, not every such curve was filed as active; inconclusive = small, poorly fitted or top-dose-only effect, or another doubt; inactive = no such curve, though single readings can be large or run the other way
Of the large screens only hits and unclear results are named; the others gave an inactive call; [ ] = remark or other dose. Hits are enriched below; roughly 9.5% of the tested compounds scored in any of these assays. Unless noted, calls follow the shape of the dose curve; as a rule, active = well fitted curve in the direction sought with a large enough effect; inconclusive = small, poorly fitted or top-dose-only effect, or another doubt; inactive = no such curve, though single readings can be large; an effect the other way counts as inactive or inconclusive.

Cc1cc(N(CCO)CCO)nc(-n2nc(C)cc2C)n1	ALDH1A1 inh 11µM
O=C(COc1ccccc1F)Nc1ccc2nc(SCC(=O)N3CCc4ccccc43)sc2c1	Tau FP inhib inconclusive, Tau fibril ThT inconclusive (no result: HPGD inh, NPSR antagonist, ALDH1A1 inh)
O=[N+]([O-])c1cccnc1N1CCN(c2ccccc2F)CC1	Tau fibril ThT inconclusive, ALDH1A1 inh inconclusive (no result: HPGD inh)
O=C(/C=C/c1ccc(S(=O)(=O)N2CCOCC2)cc1)NC(=S)Nc1ccc(N2CCOCC2)cc1	Tau fibril ThT 25.1µM, Tau fluor counter inconclusive, ALDH1A1 inh inconclusive
CCCCN(CCCNC(=O)CN1C(=O)COc2ccccc21)c1ccccc1	Tau fibril ThT inconclusive, NPSR antagonist inconclusive, ALDH1A1 inh 13µM
CC(/C=C/c1ccco1)=N/NC(=O)CNc1ccccc1C	Tau fibril ThT inconclusive (no result: HPGD inh)
CC(=O)[C@@H]1[C@@H](C(=O)c2ccc(C)cc2)[C@]2(C(=O)Nc3ccccc32)[C@H]2C=Cc3cc(F)ccc3N12	Tau FP inhib inconclusive, Tau fibril ThT 14µM, Tau fluor counter inconclusive, NPSR antagonist inconclusive, ALDH1A1 inh inconclusive
O=C(/C=C/c1ccco1)NC(=S)Nc1ccc(N2CCCC2)cc1	Tau fibril ThT 3.5µM, Tau fluor counter inconclusive, ALDH1A1 inh inconclusive
CC(=Nc1ccccc1C)C1=C(O)CSC1=O	none
CC(C)(C)NC(=O)NC(=O)CN1CCN(c2ccc(O)cc2)CC1	Tau fibril ThT inconclusive, ALDH1A1 inh 22µM (no result: HPGD inh)
COc1ccc2c(c1)c1c(c(=O)n(-c3ccc(C)cc3)c(=O)n1CC(=O)Nc1cc(C)ccc1C)n2C	none (no result: HPGD inh, NPSR antagonist, ALDH1A1 inh)
N#Cc1ccc(CN2CC3(CCN(C(=O)c4cc(C(F)(F)F)cc(C(F)(F)F)c4)CC3)C2)cc1	none (no result: Tau FP inhib, Tau fibril ThT, Tau fluor counter, NPSR antagonist)
O=[N+]([O-])c1ccccc1N/N=C/c1cccc(O)c1O	Tau fibril ThT inconclusive (no result: HPGD inh, ALDH1A1 inh)
NS(=O)(=O)c1ccc(N=C2C(=O)Nc3ccccc32)cc1	Tau FP inhib inconclusive, Tau fibril ThT inconclusive
CC(C)N(c1ccccc1)c1ccc(NC(=O)CCl)cc1	Tau fibril ThT inconclusive, Tau fluor counter inconclusive, ALDH1A1 inh 0.4µM (no result: HPGD inh)
COc1ccccc1NS(=O)(=O)c1ccc(O)c(C(=O)OCC(=O)c2ccc(Cl)cc2Cl)c1	ALDH1A1 inh 1.1µM (no result: HPGD inh)
CCOC(=O)C1CCCN(S(=O)(=O)c2ccc3c(c2)CCN3C(=O)CC)C1 (stereo not drawn)	none (no result: HPGD inh, NPSR antagonist, ALDH1A1 inh)
Cc1cccc(-n2cnc3cc(C(=O)N4CCc5ccccc54)ccc32)c1	HPGD inh 22µM, ALDH1A1 inh inconclusive
COc1ccc2c(=O)c3c(=O)n(Cc4ccco4)c(C(C)C)nc3oc2c1	ALDH1A1 inh 9.5µM
COC(=O)c1c(NC(=O)CSc2ncnc3[nH]ncc23)sc2c1CCC2	ALDH1A1 inh 14µM (no result: HPGD inh)
O=C1OCCC1Sc1nnc(-c2cccs2)n1Cc1ccccc1 (stereo not drawn)	ALDH1A1 inh 20µM
COc1ccc2nc(N3CCCCC3)c(C#N)cc2c1	ALDH1A1 inh inconclusive
O=C(CCCNS(=O)(=O)c1cccc2nsnc12)NCc1ccccc1	ALDH1A1 inh 5µM (no result: HPGD inh)
COc1ccc(CN(C(C)=O)c2cccc(C)c2C)cc1	ALDH1A1 inh 5µM
CC(C)c1ccc(N(CC(=O)NCc2ccc(F)cc2)C(=O)c2csnn2)cc1	ALDH1A1 inh 5µM (no result: HPGD inh)
COc1cc(-c2oc3cc(O)ccc3c(=O)c2O)ccc1O	Tau fibril ThT inconclusive, HPGD inh inconclusive, Tau fluor counter inconclusive, ALDH1A1 inh inconclusive (no result: NPSR antagonist)
O=C1CC(c2ccccc2F)C2=C(COC2=O)N1 (stereo not drawn)	ALDH1A1 inh 18µM (no result: HPGD inh)
Cc1nn2c(=O)cc(COC(=O)c3ccccc3NC(=O)c3ccccc3C)nc2s1	none (no result: HPGD inh, NPSR antagonist, ALDH1A1 inh)
O=C(NC1(C(F)(F)F)NC(=O)N(CCc2ccccc2)C1=O)c1ccccc1F (stereo not drawn)	none (no result: HPGD inh, NPSR antagonist, ALDH1A1 inh)

Bioassay records: PubChem, National Center for Advancing Translational Sciences (NCATS)
